Test [1] is described as follows: ATG_NF_kB_CIS: Attagene CIS-FACTORIAL HepG2 Assay for human Nuclear Factor Kappa B (NF-kB) (AID 2282991). The settings on record: HepG2 Attagene cis-factorial NF-kB reporter mRNA; actives raise or lower the signal. The gist of the method:
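After 24 h compound incubation, transfected HepG2 cells yield total RNA; reporter cDNA is PCR-amplified, end-labelled with 6-FAM, HpaI-digested and analysed on a genetic analyser. Endogenous factor activity, DMSO-referenced bidirectional fit.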

Test [2] can be described thus: ATG_NRF2_ARE_CIS: Attagene CIS-FACTORIAL HepG2 Assay for human Nuclear Factor Erythroid 2 Related Factor 2 (NFR2) response to Antioxidant Response Elements (ARE) (AID 2282992).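 For AC50: reporter mRNA level measured by RT-PCR and capillary electrophoresis fluorescence.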 The settings on record: HepG2 Attagene ARE/NRF2 reporter, transcription factor activity; actives raise or lower the signal. The gist of the method:
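Using transiently transfected HepG2 cells exposed for 24 h, reporter mRNA levels were determined by RT-PCR with fluorescent primer extension and capillary electrophoresis, analysed for gain or loss of signal against DMSO.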

A short description of test [3]: ATG_Oct_MLP_CIS: Attagene CIS-FACTORIAL HepG2 Assay for human Octamer-Binding Transcription Factor (Oct) (AID 2282993). The settings on record: HepG2 Attagene cis-factorial Oct reporter, mRNA; actives raise or lower the signal. In outline:
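Readout is reporter transcript level from RT-PCR with fluorescent primer extension and capillary electrophoresis, fitted in both directions against DMSO. Transfected HepG2 reporter units report endogenous factor activity after 24 h dosing.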

Test [4] addresses Cellular tumor antigen p53 (Homo sapiens) (UniProt P04637). The test can be described thus: ATG_p53_CIS: Attagene CIS-FACTORIAL HepG2 Assay for human p53 Transcription Factor (AID 2282994). The settings on record: HepG2 p53 cis-element reporter, Attagene mRNA; actives raise or lower the signal. In outline: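 In HepG2 cells, reporter transcription units under cis-regulatory promoters were transiently introduced. Following 24 h treatment, RNA was processed to labelled, digested cDNA fragments read by capillary electrophoresis; fitting was bidirectional versus DMSO.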

Test [5] in a line: BSK_3C_uPAR: BioMAP Diversity Plus: 3C Assay for Urokinase-type plasminogen activator receptor (uPAR) Biomarker Activity (AID 2282998). The settings on record: BioMAP 3C HUVEC, uPAR biomarker ELISA; actives raise or lower the signal. The gist of the method: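 Cell-surface uPAR on HUVEC (3C system) read by ELISA at 24 h post-treatment, with DMSO as baseline and fitting in both directions. Parallel cultures stained with SRB to flag overt cytotoxicity.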
(In general: An ELISA detects its analyte on a solid surface through an enzyme-linked reagent.)

Test [6] in a line: BSK_3C_VCAM1: BioMAP Diversity Plus: 3C Assay for Vascular cell adhesion molecule 1 (VCAM1) Biomarker Activity (AID 2282999). The settings on record: BioMAP 3C HUVEC, VCAM1 ELISA, cytokine-stimulated; actives raise or lower the signal. In outline: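 HUVEC primary cells, 24 h compound exposure; VCAM-1 by ELISA; gain/loss of signal fitted bidirectionally vs DMSO baseline.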
Test [7] is described as follows: BSK_4H_Eotaxin3: BioMAP Diversity Plus: 4H Assay for Eotaxin 3 Biomarker Activity (AID 2283000).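 For outcome: CCL26 protein level quantified by ELISA in parallel with SRB cytotoxicity check.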 The conditions noted are these: primary human endothelial cells (HUVEC); actives raise or lower the signal. In outline: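 Eotaxin-3 (CCL26) levels were measured by ELISA in HUVEC primary cultures 24 h post-dosing. Gain or loss of signal was fitted in both directions, with DMSO serving as baseline and negative control.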

Test [8] can be described thus: BSK_3C_TissueFactor: BioMAP Diversity Plus: 3C Assay for Tissue Factor Biomarker Activity (AID 2282997). The settings on record: BioMAP 3C HUVEC, tissue factor biomarker readout; actives raise or lower the signal. The gist of the method: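 Tissue Factor measured by ELISA, 24 h after treatment of primary HUVEC in the BioMAP 3C setting.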
The target of test [9] is human Peroxisome Proliferator-activated Receptor alpha (PPARa), PPARA (gene 5465) (UniProt Q07869). The test can be described thus: ATG_PPARa_TRANS: Attagene TRANS-FACTORIAL HepG2 Assay for human Peroxisome Proliferator-activated Receptor alpha (PPARa) (AID 2283001; active = hit-call score of the fitted dose curve at least 0.9, where 1 is the maximum). In outline:
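Transient HepG2 transfection, GAL4-UAS reporters, NR-Gal4 chimeras; 24 h compound exposure. Readout: reporter transcripts by RT-PCR, 6-FAM primer extension, HpaI digest, capillary electrophoresis. Positive direction vs DMSO baseline.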

Values joined by “and” are separate entries in the source; they are usually repeats but may differ in a detail not shown here. Equal entries are not always repeated. Results filed as inconclusive are left out. Active and inactive are the calls of the source. Rule for the calls, unless noted: active = hit-call score of the fitted dose curve at least 0.9, where 1 is the maximum; inactive = score below 0.9.

Chain of human Peroxisome Proliferator-activated Receptor alpha (PPARa), PPARA (gene 5465) (Q07869 whole entry, looked up, the tested form may be a part): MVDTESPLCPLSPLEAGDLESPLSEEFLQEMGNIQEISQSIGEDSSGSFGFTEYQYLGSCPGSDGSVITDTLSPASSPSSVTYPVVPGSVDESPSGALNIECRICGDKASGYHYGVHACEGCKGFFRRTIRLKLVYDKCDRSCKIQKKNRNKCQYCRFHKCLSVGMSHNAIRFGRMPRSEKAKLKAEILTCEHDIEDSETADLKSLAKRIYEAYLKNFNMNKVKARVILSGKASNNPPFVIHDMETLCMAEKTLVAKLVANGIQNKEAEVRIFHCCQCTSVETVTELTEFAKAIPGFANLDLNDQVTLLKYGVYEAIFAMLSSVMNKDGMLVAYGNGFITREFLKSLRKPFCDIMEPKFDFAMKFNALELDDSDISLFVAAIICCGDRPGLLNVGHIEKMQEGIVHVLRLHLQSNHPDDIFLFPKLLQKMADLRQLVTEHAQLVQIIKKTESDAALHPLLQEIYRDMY
Chain of Cellular tumor antigen p53 (Homo sapiens) (P04637 whole entry, looked up, the tested form may be a part): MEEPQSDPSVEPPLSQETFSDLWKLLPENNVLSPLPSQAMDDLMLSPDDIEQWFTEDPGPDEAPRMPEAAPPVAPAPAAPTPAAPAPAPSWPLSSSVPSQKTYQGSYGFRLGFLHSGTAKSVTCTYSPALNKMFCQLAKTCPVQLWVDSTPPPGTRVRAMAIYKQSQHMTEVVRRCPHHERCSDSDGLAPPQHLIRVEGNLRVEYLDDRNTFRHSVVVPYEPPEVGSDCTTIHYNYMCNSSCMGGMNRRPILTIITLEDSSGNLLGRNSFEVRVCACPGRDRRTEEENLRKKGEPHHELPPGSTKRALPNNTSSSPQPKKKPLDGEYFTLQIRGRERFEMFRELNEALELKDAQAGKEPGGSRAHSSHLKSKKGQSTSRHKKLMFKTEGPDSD

For the compound `FC(F)(F)COC(OCC(F)(F)F)OCC(F)(F)F`, the compound was called inactive in test [1], in [2], in test [3], in test [4], in test [5] and in [6]. In addition, the outcome in test [7] was inactive.

For the compound `OCCNCCO`, the outcome in test [2], in [3], in [5], in test [6] and in test [7] was inactive.

`O=S(=O)(O)c1ccc(N=Nc2c(O)ccc3cc(S(=O)(=O)O)ccc23)cc1`: the result in test [1], in test [2], in test [3], in test [8], in test [5] and in test [6] was inactive. Further, the result in test [7] and in test [9] was inactive.

In general, AC50 refers to the midpoint of the concentration-response curve, whichever way the signal moves. Regarding `CC(C)C(=O)Nc1ccc([N+](=O)[O-])c(C(F)(F)F)c1`, the AC50 in test [2] was 25.3 µM (active); in test [3] it was 26.1 µM (active). Further, the outcome in [8], in test [5], in test [6] and in test [7] was inactive.

In the case of `OCc1ccccc1`, the compound was called inactive in test [1], in [2], in test [3], in test [5], in test [6] and in test [7]. Further, in test [9], the compound was classed as inactive.

As for `CCCC(CCC)C(=O)O`, the outcome in test [1], in [2], in test [3], in test [8], in test [5] and in [6] was inactive. The result in test [7] and in test [9] was inactive.

As to `c1ccc2c(c1)-c1cccc3c1c-2cc1ccccc13`, the result in test [1], in test [3], in test [8], in test [5] and in test [6] was inactive. For the same compound, the AC50 is 204 nM (active) and 29.8 µM (active) in test [2]; 0.148 µM (active) in [7].

As to `Cc1ccc(S(=O)(=O)NC(=O)NN2CCCCCC2)cc1`, the result in [1], in test [2], in test [3], in test [8], in test [5] and in test [6] was inactive. For the same compound, the result in [7] and in test [9] was inactive.

For the compound `c1ccc2ncccc2c1`, the compound was called inactive in test [2], in test [3], in test [4], in test [5], in [6] and in [7]. For the same compound, the call in test [9] was inactive.

Take `CCCCCOC(C)=O`: the compound was called inactive in test [1], in test [2], in test [3], in [8], in test [5] and in test [6]. The outcome in test [7] was inactive.

Regarding `NC(N)=O`, the compound was classed as inactive in test [1], in test [2], in [3], in test [8], in test [5] and in test [6]. Also, the outcome in test [7] was inactive.

Regarding `C[C@@H](Oc1ccc(CNC(=O)c2cccnc2Oc2ccc3c(c2)OCO3)c(F)c1)C(=O)O`, the compound was classed as inactive in test [1], in [2], in test [3], in test [8], in test [5] and in test [6]. Moreover, the result in test [7] and in test [9] was inactive.

For `c1ccc2cc3ccccc3cc2c1`, the outcome in test [1], in test [2], in test [3], in test [4], in test [5] and in [6] was inactive. In addition, the outcome in [7] and in [9] was inactive. Further, in test [8], the AC50 is 2.03 µM (active).

As for `O=S(=O)(O)CCC(F)(F)C(F)(F)C(F)(F)C(F)(F)C(F)(F)C(F)(F)F`, the compound was called inactive in test [1], in test [2], in test [3], in test [4], in [5] and in test [6]. In addition, the outcome in [7] and in test [9] was inactive.

As for `CC(C)CCCCCCOC(=O)C1CCCCC1C(=O)OCCCCCCC(C)C` (stereo not drawn), the outcome in test [1], in test [2], in test [3], in [8], in test [5] and in [6] was inactive. Also, the result in test [7] and in [9] was inactive.

With `CCCCN1C(=O)[C@@H]([C@H](O)C2CCCCC2)NC(=O)C12CCN(Cc1ccc(Oc3ccc(C(=O)O)cc3)cc1)CC2`, the AC50 was 53.4 µM (active) in test [1], 93.5 µM (active) in test [4] and 26.7 µM (active) in [5]. Moreover, the call in [2], in test [3], in test [6], in test [7] and in test [9] was inactive.

Take `CCc1cccc(CC)c1N`: the outcome in [2], in [3], in test [4], in test [8], in test [5] and in [6] was inactive. In addition, the outcome in test [7] was inactive.

Consider `O=C(N[C@H](CO)[C@H](O)c1ccc([N+](=O)[O-])cc1)C(Cl)Cl`, for which the call in test [1], in test [2], in test [3], in [4] and in [9] was inactive.

As for `O=C(O)c1ccc2c(c1)nc(C(=O)NC1CCN(C3CC3)CC1)n2Cc1cc(-c2ccc(Cl)s2)on1`, the result in test [1], in test [2], in [3], in [4], in test [5] and in test [6] was inactive. Moreover, the result in test [7] and in [9] was inactive.
